These results are taken from PubChem BioAssay AID463173 (ICCB-Longwood Screening Facility, Harvard Medical School, 2010).

Among all 52,000 compounds or so, about 4,300 (8.3%) were called active. The entries come from a sample that favours actives as a whole. Values without a mark were called inactive. Rule as the data show it: active = survival mostly below about 52% (no sharp cut-off); inactive = mostly above about 56%.

The test system of the experiment is DeltatarO mutant. Kind of experiment: growth inhibition of S. aureus wild type versus tarO mutant, primary screen, teichoic acid synthesis inhibitors, RN4220, OD600 (AID 463173). To be noted: OD600, 18 h, stronger effect = lower value, screened at 18.75 µg/mL (by protocol).
Take `COc1ccc2c(c1)c1c(c(=O)n(CCc3ccccc3)c(=O)n1Cc1cccc(F)c1)n2C`: the survival was 67%.
As to `CCc1cccc(NC(=O)c2cnc(SC)nc2-c2ccccc2)c1`, the survival was 84%.
Consider `COc1cccc2c1ncc1c(-c3ccc(C)cc3)nn(-c3cccc([N+](=O)[O-])c3)c12`, for which the survival was 87%.
The same measure for `CCn1cnc2sc3c(c2c1=O)CCCC3`: 101%; for `CCOc1ccc(CN(C(=O)c2nc(SC)ncc2Cl)C2CCS(=O)(=O)C2)cc1` (stereo unspecified): 88%; for `Cc1cccc(-c2nc(CN3CCCC(C(=O)NCCc4ccc(Cl)cc4)C3)c(C)o2)c1` (stereo unspecified): 34% (active).
For `CC(C)Cn1c(-c2ccc(S(=O)(=O)N3CCOCC3)cc2)csc1=Nc1cc(Cl)ccc1Cl`, the survival is 82%.
Next, `Cc1ccccc1C(=O)Nc1nc(-c2ccc(Br)cc2)ns1`: 49%; `CCOC(=O)CCn1nc(C)c2c(C)n(-c3ccccc3)nc2c1=O`: 87%.
Next, `Cn1c(=O)n(C)c2cc(N3CCOCC3)c(NC(=O)c3ccccc3Br)cc21`: 82%; `Cc1ccc(Cn2c(=O)n(-c3ccc(C)cc3)c(=O)c3c2c2cc(C)ccc2n3C)cc1`: 52% (active).
Consider `CCCCn1c(=NC(=O)C(C)(C)Oc2ccc(Cl)cc2)c(C(=O)OCC)cc2c(=O)n3ccccc3nc21`, for which the survival was 60%.
Next, `CCOC(=O)c1cnc(SC)nc1Nc1ccccc1`: 84%; `O=C(/C=C/c1ccccc1)Nc1cc(-c2nc3cc(Cl)ccc3o2)ccc1Cl`: 46% (active); `COc1ccccc1C(=O)Nc1ccc(OCc2cc(=O)n3ccc(C)cc3n2)cc1`: 89%.
Next, `CCOc1ccc(NC(=O)C(NS(=O)(=O)c2ccc3c(c2)CCN3C(C)=O)C(C)C)cc1` (stereo unspecified): 124%.
The same measure for `CCCCN(Cc1ccccc1)S(=O)(=O)c1ccc2c(c1)CC(C)N2C(=O)CC` (stereo unspecified): 99%; for `COc1ccccc1Nc1c2c(nc3ccc(NC(=O)c4cccc(OC)c4OC)cc13)CCCC2`: 46% (active); for `Cc1ccc(/C=C/C(=O)Nc2ccccc2C(N)=O)o1`: 64%.
`CC1CCN(Cc2c(O)ccc3c(=O)c(-c4ccc(Cl)cc4)c(C(F)(F)F)oc23)CC1`: the survival is 60%.
Next, `COc1cc(S(=O)(=O)n2ccnc2C(C)C)ccc1Br`: 55%; `CCOC(=O)c1ccc(NS(=O)(=O)c2ccc3c(c2)n(C)c(=O)n3C)cc1`: 96%; `COc1cccc(CN2CCc3nc(N4CCN(C)CC4)ncc3C2)c1`: 84%.
The same measure for `Cc1nnc(NCc2ccccc2)c2c1nnn2Cc1ccccc1Cl`: 92%.
Next, `Cc1ccc(NC(=O)c2ccc(N(Cc3ccccc3)S(C)(=O)=O)cc2)cc1`: 64%; `O=C(Nc1ccccc1C(F)(F)F)c1ccc2oc(=O)c(S(=O)(=O)c3ccc(F)cc3)cc2c1`: 89%; `COc1ccc(C2=CC(c3ccc(F)cc3)n3ncc(C(=O)Nc4ccc(C)cc4)c3N2)cc1` (stereo unspecified): 106%.
Regarding `Cc1nn2c(=O)cc(COC(=O)c3cccc(NC(=O)c4ccc(C(C)(C)C)cc4)c3)nc2s1`, the survival was 85%.
The same measure for `CC(=O)NCCc1nc2ccccc2n1CCCCOc1ccc(Cl)cc1`: 61%; for `O=C1c2[nH]nc(-c3ccccc3)c2C(c2ccccc2)N1c1cccc(C(F)(F)F)c1` (stereo unspecified): 20% (active); for `Cc1ccc(C)c(Nc2nc3nonc3nc2Nc2cccc(C)c2C)c1`: 2% (active).
The same measure for `CCNC(=O)c1ccc(-n2c(-c3ccccc3)cc3c2CCCCC3)cc1`: 43% (active).
On to `CC(=O)c1ccc(NC(=O)c2nc(-c3ccccc3)n(-c3ccccc3)n2)cc1`, for which the survival is 87%.
Next, `CCOC(=O)c1c(C)[nH]c(CCC(=O)NCc2ccccc2C)c1C`: 80%; `Cc1c(Cl)cccc1NC(=O)c1cc(S(=O)(=O)N2CCCCC2)cn1C`: 99%; `COc1ccc(-c2cc(C(F)(F)F)n3nc(C(=O)Nc4cc(Cl)cc(Cl)c4)cc3n2)cc1`: 86%.
As to `COc1ccc(CCNC(=O)C(=O)NCC(c2cccs2)S(=O)(=O)c2ccc(C)cc2)cc1` (stereo unspecified), the survival was 69%.
The same measure for `COc1cc(NS(=O)(=O)c2ccc3c(c2)CCCN3C(C)=O)cc(OC)c1OC`: 89%; for `Cc1ccc(S(=O)(=O)N2CCCc3cc(NS(=O)(=O)c4cccc(Cl)c4)ccc32)cc1`: 68%; for `COC(=O)c1cc2sccc2n1Cc1nc(-c2ccc(Cl)cc2)oc1C`: 90%.
Next, `COc1cccc(CNC(=O)c2cc3c(s2)-c2c(C)cccc2OC3)c1`: 68%.
The same measure for `O=C(CC1(O)C(=O)N(CCc2ccccc2)c2ccc(Br)cc21)c1ccccc1O` (stereo unspecified): 40% (active).
Turning to `Cc1ccc(C2=NC(c3ccccc3)=Nc3ccc(Cl)cc3N2)cc1`, the survival was 89%.
Next, `CCC(C(=O)Nc1cc(F)ccc1F)n1nc(-c2cc(C)ccc2C)ccc1=O` (stereo unspecified): 38% (active).
The same measure for `CN(c1ccccc1)S(=O)(=O)c1nnc(NC(=O)c2ccccc2)s1`: 32% (active); for `Cc1cccc(C(=O)Nc2cccc(OCc3cc(=O)n4cccc(C)c4n3)c2)c1`: 92%; for `O=C(Cc1ccc(F)cc1)Nc1nncs1`: 99%.
The same measure for `COc1ccccc1C(=O)Nc1nnc(S(=O)(=O)N(C)c2ccc(Cl)cc2)s1`: 95%.
For `COc1ccc(-c2cc(C(=O)N3CCN(c4ccccc4)CC3)no2)cc1`, the survival is 77%.
The same measure for `CCOc1ccc(-c2noc(CSc3nnc(Cc4ccccc4)n3-c3cccc(C)c3)n2)cc1`: 66%; for `CCOc1ccc(NS(=O)(=O)c2ccc3[nH]cc(C(=O)N(C)C4CCCCC4)c(=O)c3c2)cc1`: 76%; for `Cc1ccc(NC(=O)Cc2coc3ccc(C(C)C)cc23)c(C)c1`: 88%.
Next, `CCCN(C(=O)CCc1nc(-c2ccc(C)cc2)no1)c1ccc(OCC)cc1`: -4% (active); `CCOc1cc(C#N)c(NC(=O)Cn2nnc(-c3ccc(C)cc3)n2)cc1OCC`: 42% (active); `O=C(NCC(c1cccnc1)N1CCc2ccccc2C1)C(=O)Nc1ccc(F)cc1F` (stereo unspecified): 107%.
The same measure for `N#C/C(=C\c1cn(CC(=O)N2CCCC2)c2ccccc12)C(=O)NCc1ccc2c(c1)OCO2`: 66%; for `Cc1nc(N2CCCCC2)c(C#N)c2c1COC(C)(C)C2`: 81%; for `CCN(CC)C(=O)c1cc(-c2ccc(Cl)cc2)on1`: 36% (active).
Regarding `CCOCCc1nn2c(=O)cc(COC(=O)C3CCCCC3)nc2s1`, the survival was 88%.
The same measure for `COc1ccc(N2CCN(Cc3nc4c(c(=O)[nH]c(=O)n4C)n3Cc3ccc(C)cc3)CC2)cc1`: 113%.
The same measure for `Cn1cc(-c2cc3n(n2)CCC(=O)N3CCCC(=O)Nc2ccc(F)cc2F)c2ccccc21`: 128%; for `Cc1cc(C)cc(NC(=O)c2cccc(C(=O)Nc3cc(C)cc(C)c3)c2)c1`: 129%; for `CCOc1ccc(N(CC)S(=O)(=O)c2cc(Br)cc3c2N(C(C)=O)C(C)C3)cc1` (stereo unspecified): 60%.
For `COc1ccc(C)cc1S(=O)(=O)NCC(c1cccs1)S(=O)(=O)c1ccc(C)cc1` (stereo unspecified), the survival was 69%.
The same measure for `CCN(C1CCCCC1)S(=O)(=O)c1cccc(S(=O)(=O)N2CCCC2)c1`: 70%.
The same measure for `COc1cccc(N2CC(NC(=O)c3ccc(S(=O)(=O)N4CCOCC4)cc3)CC2=O)c1` (stereo unspecified): 117%; for `Cc1sc(-c2cc3c([nH]c2=O)CC(c2ccccc2)CC3=O)nc1-c1ccc(Cl)cc1` (stereo unspecified): 73%; for `COc1ccc(Oc2nc3c(c(=O)n(C)c(=O)n3C)n2Cc2ccccc2Cl)cc1`: 54%.
Next, `O=C(Nc1ccccc1C(F)(F)F)C1CCN(S(=O)(=O)c2ccccc2)CC1`: 49% (active); `Cc1ccc(OC(=O)c2cc(-c3ccc4c(c3)OCCO4)on2)c(C)c1`: -2% (active); `COc1ccc(-n2ncc(C(=O)NCc3ccco3)c2C2CCN(C(=O)OC(C)(C)C)CC2)cc1`: 83%.
Consider `COc1ccc(/C=C2\SC(=S)N(CCC(=O)NCCO)C2=O)cc1`, for which the survival was 104%.
Next, `CCc1ccc(-n2nc(C)c3c(C(=O)Nc4cc(C)ccc4C)cc(C)nc32)cc1`: 60%; `CCC(=O)NC(c1ccccc1OC)c1cc(Cl)c2cccnc2c1O` (stereo unspecified): 68%; `O=C(COCc1cc(-c2ccc3c(c2)OCO3)on1)NCc1ccccc1Cl`: 70%.
The same measure for `CCOc1ccc(CNC(=O)c2cc3oc4ccccc4c3n2C)cc1`: 95%; for `CCS(=O)(=O)CCSc1nc(-c2ccc(Br)cc2)cc(-c2ccccc2)c1C#N`: 85%; for `N#CCN(CC#N)C(=O)c1cc(-c2ccccc2)nc2ccccc12`: 89%.
For `COc1ccccc1CNc1ccc(-c2nc(-c3ccccc3C)no2)cc1[N+](=O)[O-]`, the survival is 91%.
Consider `Cc1cc(C)cc(NC(=O)C(C)N2Cc3ccccc3C2=O)c1` (stereo unspecified), for which the survival was 91%.
Next, `COc1ccc(NS(=O)(=O)c2cc(-c3onc(C)c3C)ccc2C)c(OC)c1`: 89%.
Next, `Cc1ccc(NC(=O)/C=C/c2ccc(C)o2)c(C)c1`: 46%; `CC(O)Cc1nsc(NC(=O)c2cccs2)n1` (stereo unspecified): 81%.
With `CCCn1c2ccccc2c2cnn(CC(=O)N(CCCOC(C)C)Cc3ccco3)c(=O)c21`, the survival was 87%.
The same measure for `CCCCOc1ccc(C(=O)N(Cc2ccc(C(C)C)cc2)C2CCS(=O)(=O)C2)cc1` (stereo unspecified): 22% (active); for `CCN(c1ccccc1)C(CNS(=O)(=O)c1ccccc1)c1ccccc1` (stereo unspecified): 71%; for `CCCOc1ccc(C(=O)Nc2sc3c(c2C(=O)OCC)CCCCC3)cc1`: 24% (active).
The same measure for `COc1ccccc1NC(=O)c1cccc(S(=O)(=O)N2CCCCCC2)c1`: 40% (active).
In the case of `CCOC(=O)c1ccccc1NC(=O)CCc1nc(-c2ccc(C)cc2)no1`, the survival was 58%.
Next, `CC(C)c1ccc(Nc2c(-c3ccccn3)nc3ccccn23)cc1`: -4% (active).
Next, `Cc1ccc(C)c(Cn2c(=O)cc(C)c3c(C)nn(C)c32)c1`: 91%; `COc1ccc(CCCc2nnc(SCC(=O)Nc3ccc(F)cc3)o2)cc1C`: 89%; `Cc1ccccc1C1CC(=O)Nc2ccc3ccccc3c21` (stereo unspecified): 93%.
Next, `Cc1ccc(Cl)cc1N1CCN(C(=O)c2c(C)oc3ncnc(N4CCOCC4)c23)CC1`: 89%; `CC(C)(C)OC(=O)N1CCC(c2c(C(=O)NC3CCN(Cc4ccccc4)CC3)cnn2-c2cccc(F)c2)CC1`: 92%.
With `O=C(COc1ccc(Br)cc1Cl)Nc1ncn[nH]1`, the survival was 91%.
